Screening results: PubChem, several laboratories
Compounds with a hit are over-represented: about 21% of the library has one in this group of screens.
CYP2C9 inhib: blocks human cytochrome P450 2C9; P11712; CYP2C9 Supersomes, luciferin-H conversion, luminescence; inhibition, % at 5 µM; 96,000 tested, 20% active; AID 777;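 active = blocking of liver enzyme CYP2C9 beyond about 50% at 5 µM, limit read from the data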
Target sequence (P11712 whole entry, looked up): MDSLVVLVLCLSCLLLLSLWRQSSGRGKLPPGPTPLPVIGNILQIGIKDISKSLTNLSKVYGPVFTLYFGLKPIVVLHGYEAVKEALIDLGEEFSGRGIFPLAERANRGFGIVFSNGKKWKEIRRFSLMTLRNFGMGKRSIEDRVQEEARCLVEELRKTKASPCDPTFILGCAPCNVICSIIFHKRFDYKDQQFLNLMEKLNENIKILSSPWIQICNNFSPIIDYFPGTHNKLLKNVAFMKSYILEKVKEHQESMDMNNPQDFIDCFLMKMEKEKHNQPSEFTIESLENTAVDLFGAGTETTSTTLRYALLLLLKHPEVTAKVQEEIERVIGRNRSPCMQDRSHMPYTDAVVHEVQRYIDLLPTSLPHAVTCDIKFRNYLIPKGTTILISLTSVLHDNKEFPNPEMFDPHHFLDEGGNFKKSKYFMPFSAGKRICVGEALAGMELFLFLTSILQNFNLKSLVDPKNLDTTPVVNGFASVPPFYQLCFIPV
CYP2C19 inhib: inhibitors of human CYP2C19; P33261; CYP2C19 Supersomes, luciferin-H EGE luminescence, 30 min; inhibition, % at 5 µM; 96,000 tested, 21% active; AID 778;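 active = CYP2C19 inhibition above a set limit at 5 µM in the primary screen, cut at about 50% in these data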;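 also: plate controls were negative control wells for no effect and 2.5 mM tranylcypromine positive control for full effect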
CYP2C9 activ: activators of human CYP2C9; recombinant CYP2C9, luciferin-H conversion, luminescence; active compounds read high; factor 1 = untreated enzyme, 0 = blocked; 96,000 tested, 1.4% active; activation factor at 5 µM; AID 1024;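 active = activation factor of 2 or more for CYP2C9 at a 5 µM dose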;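 also: 0 = sulfaphenazole-blocked wells and 1 = vehicle-only wells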
MRP-1 activ: activators of MRP-1; AID 799; 140,000 tested, 0.61% active; viability increase, % at 10 µM; H69AR cells + doxorubicin, viability rescue, CellTiter-Glo;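 active = viability gain under doxorubicin at or above a set limit, the compound median plus 3 SD, cut at about 4.7% in these data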;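 also: MRP-1 overexpressing cells given doxorubicin 25 µM after compound pretreatment; 18-22 h compound pretreatment then 72 h with doxorubicin before readout; 0% = doxorubicin-only wells and 100% = vehicle-treated cells without doxorubicin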
CYP2C19 act: activators of human cytochrome P450 2C19; 96,000 tested, under 10 active; recombinant CYP2C19, luciferin-H EGE luminescence; active compounds read high; 0 = fully inhibited enzyme, 1 = untreated enzyme; activation factor at 5 µM; P33261;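 active = activation factor of at least 2 at 5 µM in the primary screen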;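 also: 0 = wells with 2.5 mM tranylcypromine and 1 = vehicle-only wells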
MRP reversal: MRP-mediated drug resistance reversal; 85,000 tested, 0.04% active; H69AR cells + 2 uM doxorubicin, CellTiter-Glo, 72 h; differential viability (reversal), % at 10 µM;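 active = viability drop by adding the cancer drug above about 55%, with treated viability meeting a 40% cutoff, limit read from the data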;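 also: viability without doxorubicin minus viability with 2 µM doxorubicin for each compound; larger differential means the compound sensitizes cells more to doxorubicin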
An asterisk follows results filed as active.

What do the screens show for `CCOC(=O)CSc1nc(N)nc(C)c1Br`?
CYP2C9 inhib: -15; CYP2C19 inhib: 12; CYP2C9 activ: 1.2; MRP-1 activ: 19*; CYP2C19 act: 0.9; MRP reversal: 4

What do the screens show for `Cc1nnc(SCC(=O)Nc2cccc(S(=O)(=O)N(C)c3ccccc3)c2)s1`?
MRP-1 activ: 1

Results for Cc1cc(C)nc(SCc2ccc3nonc3c2)n1 ?
CYP2C9 inhib: 23; CYP2C19 inhib: 46; CYP2C9 activ: 0.8; MRP-1 activ: 0; CYP2C19 act: 0.5

What do the screens show for `COc1cccc(CNC(=O)CCn2c(=O)oc3ccccc32)c1`?
CYP2C9 inhib: -21; CYP2C19 inhib: 58*; CYP2C9 activ: 1.2; MRP-1 activ: -1; CYP2C19 act: 0.4; MRP reversal: -3

What do the screens show for `CC1CCN(c2ccc(C(=O)NCc3ccco3)cc2[N+](=O)[O-])CC1`?
MRP-1 activ: -2

How did CN1CCN(Cc2ccc(-c3ccc(Cl)cc3)o2)CC1 do in these assays?
CYP2C9 inhib: 7; CYP2C19 inhib: 57*; CYP2C9 activ: 0.9; MRP-1 activ: -2; CYP2C19 act: 0.4; MRP reversal: 11

What do the screens show for `COc1ccccc1CNC(=O)C1CC(=O)N(c2ccc(C)c(C)c2)C1` (stereo unspecified)?
CYP2C9 inhib: -152; CYP2C19 inhib: 58*; CYP2C9 activ: 2.5*; MRP-1 activ: -3; CYP2C19 act: 0.4; MRP reversal: 4

How did O=C(NCCCN1CCOCC1)c1ccccc1NS(=O)(=O)c1cc([N+](=O)[O-])ccc1Cl do in these assays?
MRP-1 activ: -1

How did O=[N+]([O-])c1ccc(C2Nc3cccc4cccc(c34)N2)cc1 do in these assays?
MRP-1 activ: -1

What do the screens show for `O=C(CN1C(=O)NC2(CCCCC2)C1=O)NC1CCCc2ccccc21` (stereo unspecified)?
MRP-1 activ: 0

What do the screens show for `O=S(=O)(c1ccc(F)c(Cl)c1)N1CCCC1`?
CYP2C9 inhib: -5; CYP2C19 inhib: 54*; CYP2C9 activ: 1; MRP-1 activ: -3; CYP2C19 act: 0.5; MRP reversal: -4

Results for CC(C)OC(=O)CCCCCN1C(=O)CSC1=S ?
CYP2C9 inhib: 91*; CYP2C19 inhib: 99*; CYP2C9 activ: 0.1; MRP-1 activ: -7; CYP2C19 act: 0; MRP reversal: 3

How did CCn1c(SCc2ccccc2)nnc1-c1cccs1 do in these assays?
MRP-1 activ: -1; MRP reversal: -4

How did CC(C)(C)NC(=O)C1CN(S(=O)(=O)c2ccccc2)CCN1S(=O)(=O)c1ccccc1 (stereo unspecified) do in these assays?
CYP2C9 inhib: 12; CYP2C19 inhib: 44; CYP2C9 activ: 0.9; MRP-1 activ: 2; CYP2C19 act: 0.6; MRP reversal: -14

What do the screens show for `O=C(c1cc2ccccc2o1)N1CCN(c2ccccc2Cl)CC1`?
CYP2C9 inhib: 44; CYP2C19 inhib: 44; CYP2C9 activ: 0.6; MRP-1 activ: 1; CYP2C19 act: 0.6; MRP reversal: 6

How did O=C(c1cc(C2CC2)on1)N1CCN(C(c2ccccc2)c2ccccc2)CC1 do in these assays?
CYP2C9 inhib: 16; CYP2C19 inhib: -4; CYP2C9 activ: 0.8; MRP-1 activ: -1; CYP2C19 act: 1

Results for CC1(C)Cc2c(C#N)c(NCc3ccco3)nc(-c3ccco3)c2CO1 ?
CYP2C9 inhib: 19; CYP2C19 inhib: -3; CYP2C9 activ: 0.8; MRP-1 activ: -2; CYP2C19 act: 1; MRP reversal: -14

Results for Cc1ccccc1N1C(=O)C(Oc2ccc(Cl)cc2)C1CNC(C)(C)C (stereo unspecified) ?
MRP-1 activ: -4

Results for Cc1ccccc1C(=O)O/N=C(\N)c1ccncc1 ?
MRP-1 activ: 0

Results for CCc1ccc(CNCCSc2nnnn2C)cc1 ?
CYP2C9 inhib: 7; CYP2C19 inhib: 70*; CYP2C9 activ: 0.9; MRP-1 activ: -3; CYP2C19 act: 0.3; MRP reversal: 12

What do the screens show for `Cc1c(Br)cc(C(=O)NCc2ccco2)c(C)c1C`?
CYP2C9 inhib: -168; CYP2C19 inhib: 77*; CYP2C9 activ: 2.7*; MRP-1 activ: -2; CYP2C19 act: 0.2; MRP reversal: -20

Results for CC(NC(=O)COC(=O)CCc1ccccc1)c1ccccc1 (stereo unspecified) ?
MRP-1 activ: 0

What do the screens show for `COc1ccc(OC(=O)Nc2ccccc2)cc1`?
CYP2C9 inhib: 67*; CYP2C19 inhib: 78*; CYP2C9 activ: 0.3; MRP-1 activ: 0; CYP2C19 act: 0.2; MRP reversal: -3

Results for CCN(CC)S(=O)(=O)c1cccc(C(=O)Nc2cc(C)nn2-c2ccccc2)c1 ?
MRP-1 activ: -3

Results for Cc1noc(C)c1COC(=O)COc1cccc2c1OC(C)(C)C2 ?
CYP2C9 inhib: 68*; CYP2C19 inhib: 77*; CYP2C9 activ: 0.3; MRP-1 activ: -1; CYP2C19 act: 0.2; MRP reversal: -8

Results for CCC(C)NC(=O)COC(=O)c1cc([N+](=O)[O-])ccc1Sc1nc(C)cs1 (stereo unspecified) ?
CYP2C9 inhib: 17; CYP2C19 inhib: 20; CYP2C9 activ: 0.8; MRP-1 activ: -1; CYP2C19 act: 0.8

What do the screens show for `COc1ccc(OCC(=O)Nc2ccccc2O)cc1`?
CYP2C9 inhib: 95*; CYP2C19 inhib: 99*; CYP2C9 activ: 0.1; MRP-1 activ: -4; CYP2C19 act: 0; MRP reversal: 0

Results for Cc1nc(N2C(=O)C(=O)/C(=C(/O)c3ccccc3)C2c2ccco2)sc1C (stereo unspecified) ?
CYP2C9 inhib: 61*; CYP2C19 inhib: 53*; CYP2C9 activ: 0.4; MRP-1 activ: -2; CYP2C19 act: 0.5; MRP reversal: 2

What do the screens show for `CCOC(=O)c1c(-c2ccc(C)o2)csc1NC(=O)COC(=O)c1cccs1`?
MRP-1 activ: -3; MRP reversal: 21

Results for CC(C)N(Cc1nc(-c2ccccc2)no1)C(=O)C1CCCCC1 ?
CYP2C9 inhib: 81*; CYP2C19 inhib: 85*; CYP2C9 activ: 0.2; MRP-1 activ: -1; CYP2C19 act: 0.2; MRP reversal: 13

What do the screens show for `Cc1ccccc1CN(c1ccc(C(=O)Nc2cccnc2)cc1)S(C)(=O)=O`?
CYP2C9 inhib: 96*; CYP2C19 inhib: 98*; CYP2C9 activ: 0; MRP-1 activ: -2; CYP2C19 act: 0; MRP reversal: 20

Results for CCCOc1ccc(N2C(=O)CC(NCc3ccncc3)C2=O)cc1 (stereo unspecified) ?
CYP2C9 inhib: 67*; CYP2C19 inhib: 68*; CYP2C9 activ: 0.3; MRP-1 activ: 0; CYP2C19 act: 0.3; MRP reversal: -10

How did O=C(CCCc1ccccc1)NCc1cn2ccsc2n1 do in these assays?
CYP2C9 inhib: 6; CYP2C19 inhib: 31; CYP2C9 activ: 0.9; MRP-1 activ: 0; CYP2C19 act: 0.7; MRP reversal: 2
